Measured values from PubChem BioAssay AID720517 (National Center for Advancing Translational Sciences (NCATS), 2013).
Inconclusive results are not listed. Values without a mark were called inactive. The call rests on the fitted dose curve; in most records, active means well fitted activation curve with a large enough effect; inconclusive means small, poorly fitted or top-dose-only effect; inactive means flat fitted curve, though single readings scatter.

Experiment: qHTS for Inhibitors of Cell Surface uPA Generation: FP59 Counterscreen for Cherry-picked Compounds; further: 0% is about no effect
Details: FP59 anthrax toxin cytotoxicity counterscreen, cells; series mostly up to 115 µM; activity (protection from FP59): at the top concentration

SMILES | activity (protection from FP59)
COc1ncnc(NS(=O)(=O)c2ccc(N)cc2)c1OC | -1.32%
COc1ccc(-n2nc(C(=O)Nc3cc(OC)c(OC)c(OC)c3)c3ccccc3c2=O)c(OC)c1 | -0.854%
COc1ccc(C(=O)c2sc(Nc3ccccc3)nc2N)cc1 | -1.2%
Cc1ccc([C@H]2C(C(=O)O)=CC[C@@H](c3cccc(C)c3)N2S(=O)(=O)c2ccc(C)cc2)cc1 | -0.513%
O=C(NNC(=O)c1ncc(Cl)c(Cl)c1Cl)c1ccc(F)cc1 | 0.837%
COc1ccccc1NC(=O)Cn1nnc(-c2ccccc2NC(=O)c2cc3ccccc3oc2=O)n1 | -1.55%
O=C(Nc1ccc(Cl)cn1)C1CCCN(c2ncnc3c2nc2n3CCCCC2)C1 (stereo not given) | 2.43%
Cc1ccc(S(=O)(=O)N(C)c2ccc(OC(=O)c3ccc(=O)[nH]c3)cc2)cc1 | -1.51%
O=C(/C=C/c1cccc(F)c1)Nc1cc(S(=O)(=O)N2CCOCC2)ccc1Cl | -0.397%
COc1ccccc1C(=O)NCCC(=O)NCC(c1ccc(F)cc1)N1CCOCC1 (stereo not given) | -1.32%
O=C(NCCc1cn2ccsc2n1)c1cccs1 | -1.28%
Cc1cc(N2C(=O)C(O)=C(C(=O)c3ccco3)C2c2ccc(Cl)cc2)no1 (stereo not given) | -0.808%
Fc1ccc(N2CCN(c3nc(CN4CCOCC4)nc4scc(-c5ccccc5)c34)CC2)cc1 | 0.176%
CCOc1ccc(Cl)cc1/C=N/NC(=O)c1ccccc1 | -0.63%
O=[N+]([O-])c1ccc(-c2cn3c(n2)SCC3)cc1 | -1.08%
O=C(COc1cc2oc(=O)cc(-c3ccccc3)c2cc1Cl)NC(Cc1c[nH]c2ccc(O)cc12)C(=O)O (stereo not given) | -1.31%
CCOc1ccccc1C(=O)NC1CCN(CC(=O)Nc2cc(OC)ccc2OC)CC1 | -0.0735%
CCC(=O)N1CCC(NC(=O)Nc2ccc(OC(F)(F)F)cc2)CC1 | 0.228%
CN(C(=O)c1ccccc1C(=O)OCC(=O)NCc1ccccc1)C1CCCCC1 | -1.19%
O=c1[nH]c2ccccc2cc1CN(CC1CCCO1)S(=O)(=O)c1ccccc1 (stereo not given) | -1.45%

SMILES | activity (protection from FP59)
O=C(CN1CCN(Cc2ccc(Cl)cc2)C1=O)NCc1cccs1 | -1.43%
CCC(C)C(NC(=O)c1ccccc1)C(=O)Nc1ccc(S(=O)(=O)Nc2cc(C)nc(C)n2)cc1 (stereo not given) | -1.41%
Cc1ccccc1NC(=O)N1CCN(c2ncccn2)CC1 | -1.2%
COc1ccc(CN2CCN(Cc3ccc(C(F)(F)F)cc3)CC2)cc1 | -1.38%
COc1ccc(CCNC(=O)Cn2cccc2C(=O)c2ccccc2)c(OC)c1 | -0.888%
CN1CCN(C2=Nc3ccccc3Oc3ccc(Cl)cc32)CC1 | -1.01%
O=C(Nc1ccc(Cl)cc1)Nc1nnc(-c2ccncc2)s1 | -1.66%
Cc1cc(=O)[nH]c(=S)[nH]1 | -1.48%
COc1cc(CNCCc2ccccc2)cc(Br)c1OCC(=O)Nc1ccccc1C | -0.583%
O=C(COc1cccc2ccccc12)NNC(=O)c1cnccn1 | -0.155%
Cc1cc2c(cc1S(=O)(=O)Nc1ccc(F)cc1)n(C)c(=O)c(=O)n2C | -0.932%
Cc1ccc2c(c1)N(CC(=O)NCCCc1ccccc1)C(=O)c1cccnc1O2 | -1.38%
COCCN1C(=O)C(=O)/C(=C(/O)c2ccc(S(=O)(=O)N3CCOCC3)cc2)C1c1cccc([N+](=O)[O-])c1 (stereo not given) | -1.51%
CCOc1ccccc1CN1CCCC(CNS(=O)(=O)c2ccc(OC)cc2)C1 (stereo not given) | -0.81%
COc1ccccc1N1CCN(C2CC(=O)N(c3ccccc3)C2=O)CC1 (stereo not given) | -1.38%
Cc1ccc(N2C(=O)c3ccccc3C2(O)c2ccccc2)cc1 (stereo not given) | -1.32%
CCc1ccc(N2CC(C(=O)Nc3ccc4c(c3)OCO4)CC2=O)cc1 (stereo not given) | -1.2%
CC(=O)c1ccc2c(c1)c1ccccc1n2CC(C)C | -1.24%
COCCN(C(=O)CSc1nnc(-c2ccncc2)n1C)c1c(N)n(CC(C)C)c(=O)[nH]c1=O | -1.31%
Cc1[nH]c2ccccc2c1C(=O)COC(=O)c1cccc(S(=O)(=O)N2CCCCC2)c1 | 0.844%
